Screen size: about 97,000 compounds; about 810 (0.84%) were called active. The list comes from a sample in which actives are over-represented; it also holds similar structures and randomly drawn compounds. Values without a mark were called inactive. No stated cut-off is given here; in the data, active means inhibition above about 19%; inactive means the rest.
These compounds were tested against Focal adhesion kinase 1 (Homo sapiens) (UniProt Q05397) (assay: FAK kinase inhibitors, primary screen, biochemical (AID 727;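 further: 0% = DMSO and 100% = reference compound high control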)). Details: biochemical FAK kinase activity assay; active compounds read high;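 tested at 7 µM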.
Focal adhesion kinase 1 (Homo sapiens), sequence (Q05397 whole entry, looked up): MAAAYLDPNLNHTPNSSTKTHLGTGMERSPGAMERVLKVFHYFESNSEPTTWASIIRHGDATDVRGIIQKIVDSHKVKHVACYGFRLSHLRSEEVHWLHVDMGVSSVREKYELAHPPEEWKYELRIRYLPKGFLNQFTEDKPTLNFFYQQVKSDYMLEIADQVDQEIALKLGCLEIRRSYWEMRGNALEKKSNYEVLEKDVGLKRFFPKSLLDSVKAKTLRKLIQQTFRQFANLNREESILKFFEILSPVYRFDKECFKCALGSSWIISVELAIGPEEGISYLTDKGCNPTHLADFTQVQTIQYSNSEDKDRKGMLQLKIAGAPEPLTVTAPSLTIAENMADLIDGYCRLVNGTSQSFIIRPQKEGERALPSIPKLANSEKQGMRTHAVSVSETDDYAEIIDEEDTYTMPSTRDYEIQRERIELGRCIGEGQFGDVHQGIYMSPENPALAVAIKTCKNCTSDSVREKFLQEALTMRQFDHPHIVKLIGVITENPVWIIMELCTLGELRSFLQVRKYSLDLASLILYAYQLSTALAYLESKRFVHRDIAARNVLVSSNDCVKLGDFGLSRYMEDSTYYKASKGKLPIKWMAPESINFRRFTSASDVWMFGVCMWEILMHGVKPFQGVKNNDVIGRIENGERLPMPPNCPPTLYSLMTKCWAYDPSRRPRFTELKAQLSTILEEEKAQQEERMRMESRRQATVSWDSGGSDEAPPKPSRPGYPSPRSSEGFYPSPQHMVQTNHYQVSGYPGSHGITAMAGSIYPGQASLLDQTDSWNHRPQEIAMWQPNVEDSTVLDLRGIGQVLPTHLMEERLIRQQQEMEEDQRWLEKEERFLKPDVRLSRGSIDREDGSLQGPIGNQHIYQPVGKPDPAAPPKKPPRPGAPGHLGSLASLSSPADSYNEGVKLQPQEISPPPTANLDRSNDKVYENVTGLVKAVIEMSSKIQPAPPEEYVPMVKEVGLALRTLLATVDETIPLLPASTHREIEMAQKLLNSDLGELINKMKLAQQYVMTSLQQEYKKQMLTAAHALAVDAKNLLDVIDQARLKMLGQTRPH

| SMILES | inhibition |
| --- | --- |
| O=C1C2N=NN(CC(=O)N3N=C(c4cccc5ccccc45)CC3c3ccccc3)C2C(=O)N1c1ccccc1 (stereo unspecified) | 1.07% |
| COc1ccccc1N(C)S(=O)(=O)c1ccc(C(=O)N2CCC(C(N)=O)CC2)cc1 | -1.2% |
| CN(C)/C(CN1CCCCC1)=C1\N=C(c2ccccc2)OC1=O | -3.3% |
| O=[N+]([O-])c1ccc(Oc2ccc(F)cc2Br)c2ccncc12 | 19.1% (active) |
| Cc1cccc(NC(=O)C(C)N2C(=O)C3C4CC(C(Br)C4Br)C3C2=O)c1 (stereo unspecified) | 3.39% |
| CN(CCc1ccccn1)S(=O)(=O)c1ccc2c3c(cccc13)C(=O)N2 | -2.74% |
| O=c1c2ccccc2nc2n1C(CSCc1ccccc1)CS2 (stereo unspecified) | 7.02% |
| COC(=O)c1ccc(OCC(=O)NC(C)(C)C)cc1 | -0.09% |
| Cc1nc2ccccc2c(-c2ccccc2)c1C(=O)c1ccccc1 | 0.7% |
| CC(=O)NS(=O)(=O)c1ccc(NC(=O)/C=C/c2ccccc2Cl)cc1 | -4.73% |
| Cc1[nH]n(-c2ccc([N+](=O)[O-])cc2)c(=O)c1C=NCCN1CCN(C(=O)c2ccccc2F)CC1 | 6.47% |
| COc1ccc(N/N=C2/CCCCC2=O)cc1 | -0.48% |
| O=C1CSC2=NCN(c3ccccc3)CN12 | 3.72% |
| COc1ccc(CCn2c(=N)c(C(=O)NCc3ccco3)cc3c(=O)n4cccc(C)c4nc32)cc1 | 1.33% |
| O=c1c2ccccc2c(-c2ccc(F)cc2)nn1-c1ccc(C(F)(F)F)cc1 | -9.67% |
| Cc1cccc(Nc2ccccc2C(=O)NCc2ccco2)c1C | -0.25% |
| CN(C)CCNC(=O)Nc1cccc(Cl)c1Cl | -0.62% |
| O=C(CSc1nc2cccnc2n1Cc1ccccc1)N1CCc2ccccc21 | 1.41% |
| Cc1cccn2c(=O)c3cc(C#N)c(=O)n(CCCN4CCOCC4)c3nc12 | 2.6% |
| O=[N+]([O-])c1ccccc1NCc1ccc(Cl)cc1 | 1.41% |
| COc1cccc(C(=O)NNC(=O)c2ccccc2Br)c1 | -3.7% |
| COC(=O)c1c(NC(=O)c2cccs2)sc2c1CCCC2 | -3.96% |
| O=C(CSc1nnnn1-c1ccccc1)NCc1ccco1 | 5.37% |
| CC(CNc1ccc([N+](=O)[O-])cc1)NC(=O)c1ccccc1Br (stereo unspecified) | 1.61% |
| CCN(CC)S(=O)(=O)c1cc([N+](=O)[O-])ccc1NNC(=O)Nc1ccccc1 | 22.7% (active) |
| Cc1nnc2sc(-c3ccco3)nn12 | 0.33% |

From PubChem BioAssay AID727 (The Scripps Research Institute Molecular Screening Center, 2007)
